Screening results: PubChem BioAssay, National Center for Advancing Translational Sciences (NCATS)
Shown are actives, neighbours in structure and some others; about 12% of the full set was active somewhere.
SARS PLpro yeast = qHTS of Yeast-based Assay for SARS-CoV PLP. 0.19% of 330,000 active. Potency, µM (highest dose often 32.9 µM), without a hit: at the highest dose activity, positive = growth rescue, usual class: activators. S. cerevisiae expressing SARS-CoV PLpro, growth rescue. AID 485353, 2010; calls by dose curve; note: 0% is about no effect; nearly all actives have a fitted effect of over 55% in size
Pf growth 96h = Primary qHTS for delayed death inhibitors of the malarial parasite plastid, 96 hour incubation. Potency, µM (titrated, usually from 28.7 µM), for the others: at the top dose activity change, negative = inhibition, usual class: inhibitors. P. falciparum luciferase reporter growth, 96 h. 6.9% of 320,000 active; note: % is set by controls: 0 for no effect and ±100 for the full control effect
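P. falciparum expressing integrated firefly luciferase, in erythrocytes at 2% hematocrit, 0.05% parasitemia, incubated with compounds 96 h at 37 C, 5% CO2. Growth inhibition read as loss of luminescence; two-generation exposure targets delayed-death apicoplast inhibitors.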
Pf growth 48h = Primary qHTS for delayed death inhibitors of the malarial parasite plastid, 48 hour incubation | 5.9% of 310,000 active | P. falciparum luciferase growth in erythrocytes, 48 h | AID 504832, 2011 | Potency, µM (doses to about 28.7 µM), without a hit: at the highest dose activity change, negative = inhibition, most hits filed as inhibitors; note: % is set by controls: 0 for no effect and ±100 for the full control effect
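Cell-based growth assay: transgenic P. falciparum expressing firefly luciferase, cultured in red cells within RPMI 1640 containing 0.5% w/v Albumax, 24 mM bicarbonate and gentamycin. A drop in luciferase activity indicates inhibition.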
Sm TGR inh = qHTS Assay for the Inhibitors of Schistosoma Mansoni Peroxiredoxins | Schistosoma mansoni thioredoxin glutathione reductase (TGR), Q962Y6 | purified TGR, DTNB reduction, TNB absorbance 405 nm | Potency, µM (highest dose often 114 µM), for the others: top-dose activity change, negative = inhibition, usual class: inhibitors | 3% of 360,000 active; note: % is set by controls: 0 for no effect and ±100 for the full control effect; nearly all actives have a fitted effect of over 60% in size
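TGR 20 nM + NADPH 100 uM (dispensed conc.), cpd preinc 15 min RT; start with NADPH (500 uM addition) then DTNB (15 mM addition). Kinetic TNB absorbance, 405 nm filter. Four-parameter Hill fit across titration.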
Starred values were filed as active, the others as inactive; i = inactive; ? = inconclusive; . = not tested or not shown. Unless noted, calls come from the whole dose curve; as a rule, active = well fitted curve in the direction sought with a large enough effect; inconclusive = small, poorly fitted or top-dose-only effect, or another doubt; inactive = no such curve, though single readings can be large; an effect the other way counts as inactive or inconclusive. Potency is the fitted concentration of half-maximal effect.

SMILES	SARS PLpro yeast	Pf growth 96h	Pf growth 48h	Sm TGR inh
CCOC(=O)N1CCC(NC(=O)c2ccc(CS(=O)c3cccc(Cl)c3)o2)CC1 (stereo unspecified)	2%	9.3µM*	0%	?
Cc1c(C)n(Cc2ccccc2)c2ccc(C(=O)NCCc3ccccc3Cl)cc12	.	.	.	-1%
Cc1ccc(Cn2nnc3c(=O)[nH]c(C4CCN(S(=O)(=O)c5ccccc5)CC4)nc32)cc1	2%	30%	13%	-24%
COc1ccc(-c2cccc(NC(=O)c3ccc4c(c3)OCO4)c2)nn1	3%	?	24%	-2%
CCOC(=O)c1c(NC(=O)COc2cccc(C(F)(F)F)c2)sc2c1CCCCC2	.	.	.	1%
Cc1ccc(S(=O)(=O)n2nccc2-c2c(-c3ccccc3)noc2C)cc1	0%	?	5.9µM*	7%
O=C(COC(=O)c1ccccc1C(=O)OCC(=O)NCCc1c[nH]c2ccccc12)NCCc1c[nH]c2ccccc12	-4%	12µM*	9.3µM*	11%
CC(CC(=O)Nc1ccc(S(=O)(=O)N2CCOCC2)cc1)c1ccccc1 (stereo unspecified)	-1%	9%	3.3µM*	0%
CC(/C=C1\SC(=O)N(CCCC(=O)O)C1=O)=C\c1ccccc1	-1%	5.9µM*	?	0%
CN1CCN(C2=C(NS(=O)(=O)c3ccccc3)C(=O)c3ccccc3C2=O)CC1	5%	?	4.1µM*	?
CCCC(C(=O)NC(C)(C)CC)N(Cc1ccco1)C(=O)CNS(=O)(=O)c1ccccc1 (stereo unspecified)	0%	?	?	9%
Cn1c(CSCc2ccccc2)nnc1SCC(=O)Nc1nccs1	1%	5.9µM*	?	-1%
CC(=O)c1c(CSc2ccccc2)oc2ccc(O)c(CN(C)C)c12	0%	2%	?	3%
Nc1nc(N)c2nc(-c3ccccc3)c(N)nc2n1	-3%	3.8µM*	1.7µM*	4%
CC(C)Oc1ccc(CNC(=O)c2ccc(Cn3c(=O)c4cccn4c4cccnc43)cc2)cc1	.	.	.	0%
N#Cc1c(NC(=O)c2ccccc2)sc2c1CCCCC2	-1%	?	458%	-4%
CCN(CC)CCN(Cc1cc2cc3c(cc2[nH]c1=O)OCO3)C(=S)NC	?	-13%	?	-9%
CCN1C(=O)C(=Cc2cccc(OC)c2Oc2ccc([N+](=O)[O-])cc2[N+](=O)[O-])SC1=S	0%	10µM*	5.2µM*	-21%
COc1ccc(C2=NC(c3ccccc3)CO2)cc1 (stereo unspecified)	7%	72%	129%	0%
COCCNc1nnc(SCC(=O)Nc2sc3c(c2C(=O)c2ccccc2)CCCC3)s1	-41%	9.3µM*	?	-10%
C=CCNC(=O)C1CCN(c2ccc(S(=O)(=O)N3CCOCC3)cc2Cl)CC1	1%	261%	9.3µM*	-8%
CCN1CCN(C(=O)CCc2nnc(CCc3c[nH]c4ccccc34)o2)[C@@H](C)C1=O	-4%	?	4%	?
O=C(c1ccccc1)c1nn(-c2ccccc2)c(=O)cc1C(F)(F)F	2%	0%	91%	-13%
Cc1ccc2cc(C#N)c(N3CCN(C(=O)c4ccccc4)CC3)nc2c1	-13%	?	?	8%
CCOC(=O)c1nc2nc(-c3cccs3)cc(C(F)(F)F)n2n1	4%	8.3µM*	23%	-14%
SMILES	SARS PLpro yeast	Pf growth 96h	Pf growth 48h	Sm TGR inh
CCOCCCNC(=O)CSc1nc2nc(C)c(Cc3ccccc3)c(C)n2n1	0%	4.7µM*	1%	3%
COc1cc(NC(=O)c2ccccc2OCc2ccccc2)cc(OC)c1OC	-12%	-19%	9.3µM*	16%
CN(C)S(=O)(=O)Oc1ccsc1C(=O)Nc1ccc(Cl)c(Cl)c1	-4%	?	?	-3%
COc1cc2c(cc1OC)CN(c1nc(CN3CCOCC3)nc3sc4c(c13)CCCC4)CC2	8%	1.7µM*	9.3µM*	-6%
O=C(Nc1ccc(N2CCN(Cc3ccccc3)CC2)cc1)c1ncn[nH]1	0%	.	5.9µM*	5%
NC(=O)c1ccc(N2CCN(c3ccc(O)cc3)CC2)c([N+](=O)[O-])c1	-1%	1.7µM*	?	-30%
COc1ccc(Cl)cc1NC(=O)c1cc(C)nn1-c1ccccc1	.	.	.	4%
O=C(CSc1nnc2c(Cl)cc(C(F)(F)F)cn12)N(Cc1ccccc1)Cc1ccccc1	-22%	?	-30%	1%
Cc1ccnc(NC(=O)CCC(=O)N(CC(=O)NCCc2ccccc2)c2ccc(F)cc2)c1	0%	-13%	-12%	-9%
O=c1[nH]c2cc3c(cc2cc1CN(Cc1nnnn1CC1CCCO1)C1CCCCC1)OCO3 (stereo unspecified)	-3%	-13%	?	?
CN(C)c1cccc(C(=O)N2CCCC(CCC(=O)NCc3ccccc3F)C2)c1 (stereo unspecified)	-5%	?	3.3µM*	-25%
CCOc1ccc(S(=O)(=O)N2CCC(N3CCN(Cc4ccc(F)cc4)C(=O)C3=O)CC2)cc1	.	.	.	8%
Cc1cccc(N(C)c2nc3ccc(C(=O)c4ccccc4)cc3n3c(C)nnc23)c1	.	.	.	-4%
O=C(NNC1=Nc2cccc3cccc1c23)c1ccc(Br)cc1	1%	-27%	12µM*	.
COc1ccc(NC(=O)N2c3ccc(OC)cc3C(C)=CC2(C)C)cc1	-16%	0%	14%	-13%
Cc1ccc(SCc2cc(=O)n3ccsc3n2)c(C)c1	-24%	i	23%	1%
Cc1ccc(/C=C/C(=O)O)cc1S(=O)(=O)NCc1ccco1	0%	-6%	32%	32µM*
COc1cccc(/C=N/NC(=O)c2ccccc2N(Cc2ccccc2)S(=O)(=O)c2ccccc2)c1OC	3%	12µM*	?	-9%
COCCNC(=O)CCc1c(C)nc2c(-c3ccc(F)cc3)c(C)nn2c1C	-1%	13µM*	.	-10%
COc1cccc(CNC(=O)c2ccc3nc(N4CCCCC4)sc3c2)c1OC	.	.	.	0%
COc1ccc(/C=C2\C(=O)N(Cc3ccc(F)cc3)CC(=O)N2Cc2ccccc2)cc1	-4%	15µM*	10µM*	9%
O=C(c1ccc(CS(=O)c2cccc(Cl)c2)o1)N1CCN(c2ccccn2)CC1 (stereo unspecified)	-4%	7.4µM*	?	-15%
Cc1ccc(-n2nc(CO)c(C(=O)NCc3cccnc3)n2)cc1	.	.	.	2%
